# Screening data (PubChem)
# Compounds with a hit are over-represented: about 22% of the library has one in this group of screens.
# Pf growth 96h: inhibits malaria parasite growth, 96 h; P. falciparum luciferase reporter growth, 96 h; Potency, µM (doses to about 28.7 µM), actives largely listed as inhibitors; actives 6.9% (n = 320,000); AID 504834
#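 Readout is luminescence from an integrated firefly luciferase in P. falciparum. Red cells, 2% hematocrit and 0.05% parasitemia final, were cultured with compound through two parasite generations (96 hours) at 37 C, 5% CO2.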
# Cycloheximide cs: affects cycloheximide protein synthesis inhibition readout, counter-screen | cell reporter, cycloheximide protein synthesis inhibition counterscreen | max response, % | actives 12% (n = 300,000) | AID 2314; in the data active = max response mostly above about 13%, no sharp cut-off; inactive = mostly below about 14%; also: read at 38.3 µM for the half of the compounds with a filed dose
# Shiga toxin inh: inhibitors of Shiga toxin in Vero cells; inhibition, % at 38.7 µM; actives 9.2% (n = 290,000); Vero cells, Shiga toxin protein synthesis inhibition reporter; AID 2315; in the data active = inhibition mostly above about 28%, no sharp cut-off; inactive = mostly below about 43%
# Pf growth 48h: P. falciparum growth inhibition at 48 hours (one generation). P. falciparum luciferase growth in erythrocytes, 48 h. Potency, µM (titrated, usually from 28.7 µM), usual class: inhibitors. actives 5.9% (n = 310,000)
#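 Here the parasites carry a stable luciferase gene and grow inside erythrocytes in Albumax-based RPMI medium with compound for one erythrocytic cycle. Activity is scored as loss of luminescent signal.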
# LmPK inhibitor: inhibitors of Leishmania mexicana pyruvate kinase; Q27686; purified LmPK, Kinase-Glo ATP luminescence, 1 h; Potency, µM (doses to about 57.5 µM), hits mostly inhibitors; actives 0.37% (n = 290,000); AID 1721
# Target sequence (Q27686 whole entry, looked up): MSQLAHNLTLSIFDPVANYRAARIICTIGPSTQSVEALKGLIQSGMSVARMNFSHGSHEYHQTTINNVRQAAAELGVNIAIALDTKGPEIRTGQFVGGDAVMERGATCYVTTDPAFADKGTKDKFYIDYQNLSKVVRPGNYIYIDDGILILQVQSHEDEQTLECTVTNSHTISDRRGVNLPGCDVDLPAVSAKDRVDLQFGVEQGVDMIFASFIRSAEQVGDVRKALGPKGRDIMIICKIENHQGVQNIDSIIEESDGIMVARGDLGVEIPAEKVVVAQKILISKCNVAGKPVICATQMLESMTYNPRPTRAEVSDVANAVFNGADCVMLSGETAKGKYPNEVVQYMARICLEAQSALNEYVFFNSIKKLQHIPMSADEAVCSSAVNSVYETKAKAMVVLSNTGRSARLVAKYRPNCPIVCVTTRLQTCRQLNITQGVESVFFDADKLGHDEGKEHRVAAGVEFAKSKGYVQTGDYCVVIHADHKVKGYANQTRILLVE
#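 Pyruvate kinase activity monitored as ATP production (luciferase luminescence). Conditions: 0.1 nM enzyme, 0.5 mM PEP, 0.1 mM ADP, 1 h, RT; normalized against uninhibited and no-enzyme wells.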
# Hits are given with their value; n = inactive; u = inconclusive; x = not tested or not shown; + = active, no number; [ ] = remark or other dose. Unless noted, calls follow the shape of the dose curve; as a rule, active = well fitted inhibition curve with a large enough effect; inconclusive = small, poorly fitted or top-dose-only effect, or another doubt; inactive = no such curve, though single readings can be large or run the other way.
SMILES,Pf growth 96h,Cycloheximide cs,Shiga toxin inh,Pf growth 48h,LmPK inhibitor
CCCN1C(=O)c2ccc(C(=O)Nc3ccccc3C(=O)O)cc2C1=O,n,16,n,n[0.00184 µM],n
CCCCCc1c(C)nc(N2CCOCC2)[nH]c1=O,8.28µM,n,n,n,n
O=C(C(=O)N1CCN(c2ccc(F)cc2)CC1)c1cn(CC(=O)N2CCOCC2)c2ccccc12,13µM,n,n,n,n
Fc1ccc(SCCc2ccccn2)cc1,n,51.6,71.8,n,u
CC1(C(=O)OCC(=O)Nc2nnc(-c3ccccc3)o2)CC1(Cl)Cl (configuration not stated),n,x,x,u,x
Cc1ccc(C(=O)CNc2cccc(Cl)c2)cc1,n,n,n,n,n
Cc1cc(=O)[nH]c(-n2[nH]c3c(c2=O)CCCC3)n1,u,n,n,4.1µM,n
COc1ccc(C)cc1NC(=O)Nc1ccncc1,u,n,n,u,n
CCc1c(C)nc2ncnn2c1N1CCC(C(=O)Nc2ccccc2)CC1,n,n,n,u,n
CC(CCN1CCC(n2nccc2NC(=O)c2ccccc2Cl)CC1)c1ccccc1 (configuration not stated),n,n,n,n,n
COc1ccc(NC(=S)c2ccc(N(C)C)cc2)cc1,n,54,58,n,n
CC(Oc1ccc(Cl)cc1Cl)c1ccn[nH]1 (configuration not stated),n,n,n,n,n
Cc1onc(-c2ccccc2Cl)c1C(=O)NCc1ccc2c(c1)cc(C)n2C,u,n,n,10.4µM,n
Cc1nc2c(C)cccn2c(=O)c1NC(=O)c1ccc2c(c1)OCO2,n,x,x,n,x
Cc1cc(=S)n(-c2ccccc2)n1C,n,n,39.2,n,n
CN1CCN(c2ccccc2NC(=O)c2cc3ccccc3o2)CC1,4.7µM,n,n,u,n
O=C(CN(C(=O)c1csnn1)c1cccc(Cl)c1)NC1CCCCC1,u,n,n,n,n
CN1C(=O)/C(=C\c2ccc(N3CCCCC3)o2)C(=O)NC1=S,n,27,38,n,n
COc1ccc(Cc2nnc(SCC(=O)Nc3ccccc3C)n(N)c2=O)cc1,n,x,x,n,x
CSc1nsc(SCC(=O)Nc2cccc(NC(C)=O)c2)n1,n,n,n,n,n
Cc1ccc(S(=O)(=O)N(C)C)cc1NC(=S)NC(=O)C12CC3CC(CC(C3)C1)C2,u,n,n,u,n
Cc1ccccc1C(=O)Nc1ccccc1-c1nnn(CC(=O)Nc2ccc3c(c2)OCCO3)n1,n,38.3,n,u,n
COc1cc2cc(CCCOC(=O)c3ccco3)oc(=O)c2cc1OC,n,x,x,n,x
O/N=C\c1cnc(N2CCN(c3ccccc3)CC2)s1,n,42.1,67.6,n,n
CC(=O)Nc1cccc(NC(=O)c2ccc(C)c([N+](=O)[O-])c2)c1,n,25.9,n,n,n
SMILES,Pf growth 96h,Cycloheximide cs,Shiga toxin inh,Pf growth 48h,LmPK inhibitor
CCOc1ccc2nc(NC(=O)CN3CCN(CC)CC3)sc2c1,n,n,n,n,n
Cn1cc(Br)c(C(=O)NC2CCCCCC2)n1,u,17.2,n,n,n
CCc1nc(OCCN(C)C)c2oc3ccccc3c2n1,n,26,n,n,n
CC(=O)OCC(=O)[C@@]1(O)CC[C@H]2[C@@H]3CCC4=CC(=O)C=C[C@]4(C)[C@H]3C(=O)C[C@@]21C,n,n,n,n,n
O=C(Nc1cccc2cccnc12)OCc1ccccc1,x,30,n,x,x
Clc1ccc(OCCn2cnc3ccccc32)c(Cl)c1,u,40.8,64.2,n,n
COc1ccc(CN2C=C3C(=O)C(C)(OC(=O)CCc4ccccc4)C(=O)C=C3C=C2c2ccc(C#N)cc2)cc1 (configuration not stated),u,n,n,9.3µM,n[11.5 µM]
Cc1ccc2nc(-c3ccc(NS(=O)(=O)c4ccccc4)cc3)sc2c1,n,29,+,n,n
CN(C)C(CNC(=O)c1cc(Br)ccc1Cl)c1ccco1 (configuration not stated),n,n,n,n,n
O=C(NCc1cc(C(F)(F)F)cc(C(F)(F)F)c1)C12CN(Cc3ccccc3)CC1C(c1cccc([N+](=O)[O-])c1)=NO2 (configuration not stated),u,n,n,13µM,n
Cc1cc(S(=O)(=O)NCc2ccccc2)ccc1OCC(=O)NCc1ccncc1,u,48.6,80.2,u,n
O=C(/C=C/c1ccc2ccccc2n1)N1CCN(S(=O)(=O)c2ccc(F)cc2)CC1,10µM,n,n,u,n
COc1ccc(N2CCN(CCNC(=O)Nc3ccc(C)cc3Cl)CC2)cc1,2.3µM,n,n,n,n
CCOc1ccc(-c2nonc2NC(=O)c2ccco2)cc1,10µM,n,n,n,n
CCc1ccc(NC(=O)CCc2c(C)nn(-c3ccc(N4CCCCC4)nn3)c2C)cc1,n,49,81,n,n
CCCc1nnc(NC(=S)Nc2ccccc2)s1,n,27,42,n,n
CN(Cc1nccn1C)C(=O)c1cc(COc2ccc3ncccc3c2)on1,n,n,n,n,n
Cc1ccc(C)c(NC(=O)C2=CCN(S(=O)(=O)c3ccc(F)cc3)CC2)c1,u,n,n,n,n
O=C(COC(=O)c1cc(S(=O)(=O)N2CCCCC2)ccc1N1CCOCC1)c1ccc(F)cc1,n,x,x,u,x
O=C1NC(=S)N/C1=C/c1ccc2ccccc2c1,n,n,n,n,n
COc1ccc(CCNc2nc(-c3ccccn3)cs2)cc1OC,u,n,n,u,n
COc1cccc(CCc2ccccc2OCC(CN(C)C)OC(=O)CCC(=O)O)c1 (configuration not stated),3.4µM,x,x,4.8µM,x
CCn1nnnc1SCC(=O)c1ccc(NC(C)=O)cc1,x,n,n,n,n
COc1ccc(S(=O)(=O)N2CCCOC2CNC(=O)C(=O)NCc2ccccn2)cc1 (configuration not stated),n,n,n,n,n
COc1cc(C(=O)Nc2ccc(C)cc2)c2ccccc2n1,n,n,n,n[0.00184 µM],n
O=C(Nc1ccc(Br)cc1C(=O)O)c1ccc2c(c1)C(=O)N(Cc1ccccc1)C2=O,u,34,36,n,n
Cc1cc(=O)[nH]c(-c2cccs2)n1,n,n,n,n,n
